# Assay results reported in PubChem BioAssay AID504753 (Sanford-Burnham Center for Chemical Genomics, 2011).
# In all, about 2,400 compounds went through this assay and about 820 (34%) were called active. Not all results are given here. Unmarked numbers belong to inactive results.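 How the source made its calls: active means inhibition of at least 50% at 20 µM in any single replicate; inactive means the rest.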
# Tested on: glucose-6-phosphate dehydrogenase-6-phosphogluconolactonase (PfGluPho), Plasmodium falciparum 3D7
# Assay: PfG6PD inhibitors, hit retest, confirmation, biochemical, fluorescence intensity, single concentration (AID 504753);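 further: 0% = DMSO with substrate and 100% = DMSO lacking glucose-6-phosphate substrate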
# Details: recombinant PfGluPho, NADPH-diaphorase-resazurin fluorescence; at 20 µM; active compounds read high
row,Compound,inhibition
1,Nc1ccc2[nH]c(=S)sc2c1,35.6%
2,O=C(COc1ccccc1)Nc1nonc1NC(=O)COc1ccccc1,19.8%
3,Cc1cccc(-n2c(N)c(C(=O)N3CCN(C)CC3)sc2=S)c1,45.5%
4,COc1ccc(Nc2cc(Sc3ccc(OC)cc3)ncn2)cc1,26.3%
5,CCc1c(C)sc(NC(=O)c2cccs2)c1C(N)=O,16.4%
6,CCOc1ccccc1Nc1ccc2nonc2c1[N+](=O)[O-],45.4%
7,O=c1c2c(nc3cc(-c4cccc(Cl)c4)[nH]n13)CCCC2,41.6%
8,CCOc1ccccc1/C=N/NC(=O)CNC(=O)COc1ccccc1,104% (active)
9,Cc1cc(Nc2ccc(Br)cc2)nc2ccccc12,-14%
10,COc1ccc(-c2nn(-c3ccccc3)cc2/C=N/Nc2ccccn2)cc1OC,20.9%
11,Cc1cccn2c(CN(C)C3CCCc4ccccc43)c(C(=O)N3CCOCC3)nc12 (stereo not given),34.2%
12,c1ccc(-c2cn3c(n2)CCc2ccc4cccnc4c2-3)cc1,56.4% (active)
13,Cc1ccc(OCC(=O)Nc2ccccc2Sc2ccc(Cl)cc2)c([N+](=O)[O-])n1,40.8%
14,COc1cccc(C(=O)Nc2nnc(S(=O)(=O)N3CCCCC3)s2)c1,76.5% (active)
15,COc1ccc(OCc2n[nH]c(=S)n2N)cc1,46.2%
16,Cc1nc(N2CCOCC2)sc1C(=O)NN,27.4%
17,Cc1cccc(C(=O)Nc2nnc(S(=O)(=O)N3CCCCCC3)s2)c1,52.1% (active)
18,CCN1CCCC1CNC(=O)c1ccc2c(c1)NC(=O)/C(=C\c1ccccc1F)S2 (stereo not given),110% (active)
19,Nc1ccc(-c2nnc(-c3ccc(-c4ccccc4)cc3)o2)cc1,15.4%
20,O=C(CN1CCN(c2ccc(O)cc2)CC1)Nc1cc(S(=O)(=O)N2CCOCC2)ccc1Cl,50% (active)

row,Compound,inhibition
1,COCCN1C=C2C(=O)C(C)(OC(=O)C3CCCC3)C(=O)C=C2C=C1c1ccsc1 (stereo not given),29.9%
2,NC(=O)c1c(Nc2nc3c(F)cccc3s2)sc2c1CCCC2,2.29%
3,Cc1c(-c2ccccc2)n[nH]c1C(=O)N=Nc1c(O)[nH]c2ccccc12,38.1%
4,S=C(NN=Cc1ccccn1)Nc1ccccn1,39.7%
5,Cc1ccc(C(=O)/C=C/c2c(C)nn(-c3ccccc3)c2Cl)cc1,-5.72%
6,CCN(CC)c1ccc2oc(=O)c(C)nc2c1,97.5% (active)
7,Cc1ccc(-c2nc3ccc(Cl)cn3c2Cc2ccccc2)cc1,16%
8,COc1cccc(C(=O)Nc2nnc(S(=O)(=O)N3CCOCC3)s2)c1,81% (active)
9,O=C(Nc1nnc(S(=O)(=O)N2CCCCCC2)s1)c1cccc(Br)c1,55.3% (active)
10,COCCNC(=O)Nc1ccc2nc(-c3ccco3)c(-c3ccco3)nc2c1,34.8%
11,Cc1ccnc(-n2sc3ccccc3c2=O)n1,54.5% (active)
12,O=C(Nc1sc2c(c1C(=O)O)CCC2)c1ccccc1F,33.8%
13,CC(C)(C)NC(=O)COc1ccc(CNc2ccc3[nH]c(=O)[nH]c3c2)cc1,66.8% (active)
14,Clc1ccc2c(c1)C1=C(C(c3ccncc3)O2)C(c2ccc(Br)cc2)n2ncnc2N1 (stereo not given),42.4%
15,Cn1c(-c2ccco2)nc2cc3ccccc3cc21,22.1%
16,S=c1[nH]nc(-c2cc(-c3ccccc3)n[nH]2)n1/N=C/c1c2ccccc2cc2ccccc12,-2.97%
17,Cc1ccc2nc(-c3cccc(Br)c3)cc(C(=O)Nn3cnnc3)c2c1,27.5%
18,Cc1ccc(/C=C/C(=O)Nc2ccc([N+](=O)[O-])c(NC(=O)/C=C/c3ccc(C)o3)c2)o1,65.5% (active)
19,COc1cccc(C(=O)Nc2nnc(S(=O)(=O)N(C)c3ccccc3)s2)c1,73.6% (active)
20,Nc1ccc2nc3c(=O)[nH]c(=S)[nH]c3nc2c1,23.1%

row,Compound,inhibition
1,Cn1c(-c2sccc2OCc2cccc(C(F)(F)F)c2)n[nH]c1=S,52.9% (active)
2,O=C(/C=C/c1ccco1)Nc1ccc(Oc2ccccc2)cc1,-1.92%
3,Oc1ccc(N=Cc2c(O)ccc3ccccc23)cc1,2.98%
4,OCCN1CCN(C(=S)c2ccc(-c3ccccc3)cc2)CC1,50.8% (active)
5,O=C(Nc1nnc(S(=O)(=O)N2CCOCC2)s1)c1cccc(Br)c1,60.9% (active)
6,Oc1c(CN2CCOCC2)ccc(CN2CCOCC2)c1O,31.4%
7,O=C(CSc1cccc2cccnc12)N/N=C/c1cccnc1,15.1%
8,O=[N+]([O-])c1ccc(C=Nc2ccc(Cl)cc2Cl)s1,4.17%
9,CCOC(=O)C1=C(c2ccc(OC)cc2)C(=O)c2ccccc2C1=O,82.8% (active)
10,COc1cc(C2CC(=O)N3CN(Cc4ccccc4)CSC3=C2C#N)ccc1OCc1ccccc1 (stereo not given),15.1%
11,O=C1OC(Oc2ccc(Br)cc2)(c2ccccc2)c2ccccc21 (stereo not given),-21.5%
12,CN1c2ccc(C=O)c3c(C=O)ccc(c23)N(C)C1(C)C,20.6%
13,COc1ccc(CCn2c(NN=C3CCCC3)nc3c2c(=O)[nH]c(=O)n3C)cc1,61.9% (active)
14,O=C(CN1CCN(c2ccc(O)cc2)CC1)Nc1ccc(-c2ccccc2)cc1,22.2%
15,Cc1cc(Nc2ccc(Cl)cc2)nc(N2CCOCC2)n1,11.2%
16,O=C1C=CC(=O)N1c1ccc(N2CCCCC2)cc1,63.8% (active)
17,COc1cccc(NC(=O)NCc2ccc(F)cc2)c1,-14.2%
18,N#Cc1ccccc1-n1c(N)c(C(=O)N2CCCC2)sc1=S,31%
19,COc1ccc(C(=O)Nc2cc(C)c(NC(=O)c3ccccc3OC)cn2)cc1,15.4%
20,Cc1nc([N+](=O)[O-])nn1C12CC3CC(CC(Br)(C3)C1)C2,26.5%
